Most compounds without a hit are left out; they make up all but 0.87% or so of the library.
TLR9-MyD88 inh – TLR9-MyD88 interaction inhibition. inhibition, % at 4.98 µM. 340,000 tested, 0.21% active. CHO BLA complementation TLR9-MyD88, CCF4 FRET ratio;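 active means inhibition above the mean over all tested compounds plus 3 SD, cut at about 21% in these data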
IDE inh – inhibitors of human insulin-degrading enzyme in cells. HEK cells, FAbetaB cleavage, fluorescence polarization. inhibition, % at 5.59 µM. 320,000 tested, 0.41% active;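 active means percent inhibition above the average of all tested compounds plus 3 SD, set per screening campaign, cut at about 16% in these data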;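 further: IDE supplied by intact live HEK cells; FP after avidin binding of uncleaved biotin substrate so inhibition keeps polarization high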
Target sequence (P14735 whole entry, looked up): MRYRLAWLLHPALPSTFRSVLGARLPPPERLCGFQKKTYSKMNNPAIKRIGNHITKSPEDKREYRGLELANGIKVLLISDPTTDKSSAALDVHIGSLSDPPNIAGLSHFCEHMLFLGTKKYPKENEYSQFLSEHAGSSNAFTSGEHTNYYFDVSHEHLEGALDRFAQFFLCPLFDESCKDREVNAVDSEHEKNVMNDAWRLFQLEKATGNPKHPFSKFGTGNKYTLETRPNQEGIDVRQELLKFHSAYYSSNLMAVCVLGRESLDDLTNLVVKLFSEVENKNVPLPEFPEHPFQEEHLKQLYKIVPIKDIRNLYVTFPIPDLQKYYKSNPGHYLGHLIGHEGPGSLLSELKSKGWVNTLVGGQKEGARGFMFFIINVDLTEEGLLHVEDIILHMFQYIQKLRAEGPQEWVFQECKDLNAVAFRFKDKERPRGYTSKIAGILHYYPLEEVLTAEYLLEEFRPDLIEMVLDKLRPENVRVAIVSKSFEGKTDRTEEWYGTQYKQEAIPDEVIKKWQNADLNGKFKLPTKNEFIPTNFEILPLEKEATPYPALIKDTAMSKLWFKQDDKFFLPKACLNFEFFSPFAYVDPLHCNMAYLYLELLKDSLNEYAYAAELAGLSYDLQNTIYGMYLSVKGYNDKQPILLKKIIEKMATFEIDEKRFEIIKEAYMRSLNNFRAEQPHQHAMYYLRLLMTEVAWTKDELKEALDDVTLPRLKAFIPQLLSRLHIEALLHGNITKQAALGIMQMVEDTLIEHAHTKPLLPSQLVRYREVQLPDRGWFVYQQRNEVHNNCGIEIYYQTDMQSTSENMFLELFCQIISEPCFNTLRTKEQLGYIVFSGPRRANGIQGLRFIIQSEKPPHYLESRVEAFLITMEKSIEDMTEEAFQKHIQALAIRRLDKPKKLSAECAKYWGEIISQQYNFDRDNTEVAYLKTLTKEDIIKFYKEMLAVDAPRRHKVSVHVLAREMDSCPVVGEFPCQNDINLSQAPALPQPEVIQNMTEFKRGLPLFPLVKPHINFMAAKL
TLR4-MyD88 BLA – inhibitors of human TLR4-MyD88 binding | O00206+Q99836 | HeLa CL3-4 TLR4/MyD88 BLA complementation, FRET ratio | inhibition, % at 8.4 µM | 200,000 tested, 0.18% active; in the data active means inhibition above about 25%
IDE cell activ – boosts human insulin-degrading enzyme activity in HEK cells; 340,000 tested, 0.073% active; activation, % at 5.96 µM; FAbeta-B cleavage, fluorescence polarization; 0% vehicle, 100% cell-free pure enzyme wells; P14735;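 active means activation above the mean of all tested compounds plus 3 SD, set per screening campaign, cut at about 17% in these data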
NOD2-RIPK2 inh – NOD2-RIPK2 protein interaction inhibition. O43353. CHO BLA complementation NOD2-RIPK2, CCF4 ratio. inhibition, % at 4.98 µM. 360,000 tested, 0.38% active; in the data active means inhibition above about 21%
IDE cell inh cf – cellular human IDE inhibition, confirmation. shares compounds with IDE inh. 1,200 tested, 51% active. AID 435028. inhibition, % at 5.59 µM. HEK cells, FAbetaB cleavage, fluorescence polarization;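 active means mean inhibition across triplicate wells above the cutoff set by the earlier primary insulin-degrading enzyme screen, cut at about 16% in these data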
HEK293 tox – HEK cell cytotoxicity, counter-screen for IDE inhibitors | inhibition, % at 5.59 µM | shares compounds with IDE inh | 1,200 tested, 28% active | HEK293 cytotoxicity, ATP luminescence; in the data active means inhibition above about 22%
IDE FP artifact – counter-screen for IDE inhibitors: fluorescent artifacts | 30 tested, under 10 active | shares compounds with IDE inh | IC50, µM | FP counterscreen for fluorescent artifacts, IDE probe project; call rule not given here
Large screens that a line does not name were inactive (follow-up assays come after a bar, where shown).

CCSc1ccccc1C(=O)Nc1cc(OC)c(OC)c(OC)c1	IDE inh 18 | IDE cell inh cf inactive | HEK293 tox inactive
N#C/C(=C/c1ccc(N2CCOCC2)o1)c1nc2ccccc2[nH]1	IDE inh 35.5 | IDE cell inh cf 26.0 | HEK293 tox 28.5
Cn1c(=O)c(C(=O)CN2CCCc3ccccc32)c(N)n(Cc2ccccc2)c1=O	IDE inh 30.5 | IDE cell inh cf 16.6 | HEK293 tox inactive | IDE FP artifact inactive
CCOc1ccc(NC(=O)COC(=O)c2n[nH]c3ccccc23)cc1	none (no result: TLR4-MyD88 BLA)
COC(=O)[C@]12CCCCC=C1N(Cc1ccco1)C(=O)[C@H](CC(=O)NCc1ccc(OC)c(OC)c1)C2	none (no result: TLR9-MyD88 inh, IDE inh, TLR4-MyD88 BLA, IDE cell activ)
CSCCC(NC(=O)COc1cccc2ccccc12)C(=O)O (configuration not stated)	none (no result: TLR4-MyD88 BLA)
CCN(c1ccccc1)S(=O)(=O)c1cc2c(cc1C)NC(=O)CO2	none (no result: TLR4-MyD88 BLA)
CC1=CC(C)(C)Nc2ccc(OC(=O)c3cccnc3)cc21	IDE inh 21.9 | IDE cell inh cf 32.6 | HEK293 tox 103.1
CCc1ccc(OCC(=O)O/N=C(\N)c2cccnc2)cc1	IDE inh 16.5 (no result: TLR9-MyD88 inh, TLR4-MyD88 BLA, IDE cell activ) | IDE cell inh cf inactive | HEK293 tox inactive
O/C=c1\ccc2cccc3nc(C(F)(F)F)nc1c23	IDE inh 25.8 (no result: TLR4-MyD88 BLA) | IDE cell inh cf 103.1 | HEK293 tox 41.1
COc1ccc(-c2nnc3ccc(SCC(=O)Nc4nc5ccccc5s4)nn23)cc1OC	IDE inh 18.4 | IDE cell inh cf inactive | HEK293 tox inactive
O=C(NCCc1cnccn1)C1CCC(=O)N(Cc2ccc(Cl)cc2)C1 (configuration not stated)	none (no result: TLR4-MyD88 BLA)
Cc1ccc(C)c(OCC(=O)O/N=C(\N)c2cccnc2)c1	none (no result: TLR4-MyD88 BLA)
O=C(Nn1c(O)c(C=C2N=c3ccccc3=N2)sc1=S)c1ccccc1	IDE inh 20.1 | IDE cell inh cf inactive | HEK293 tox inactive
COc1cc(OC)c(OC)cc1/C=C1\Oc2cc(OCC(=O)N3Cc4ccccc4C[C@H]3C(=O)O)ccc2C1=O	IDE inh 62 (no result: TLR4-MyD88 BLA) | IDE cell inh cf 106 | HEK293 tox inactive
O=C(NNC1=Nc2cccc3cccc1c23)c1ccccc1Br	IDE inh 16.4 | IDE cell inh cf inactive | HEK293 tox inactive
COc1ccc(/C=C2\SC(=S)N(NC(=O)c3ccncc3)C2=O)cc1OC	none (no result: TLR9-MyD88 inh, IDE cell activ, NOD2-RIPK2 inh)
COCc1c(C(=O)N/N=C/c2cccc3ccccc23)nnn1-c1nonc1N	none
Cc1ccc(C(=O)/C=C/c2cc(Br)cc(Br)c2O)o1	IDE inh 16.5 (no result: TLR4-MyD88 BLA) | IDE cell inh cf 26.5 | HEK293 tox inactive
COc1cc(/C=C(\C#N)C(=O)NCCc2ccccc2)cc(OC)c1O	IDE inh 44.2 | IDE cell inh cf 76.2 | HEK293 tox inactive
N#C/C(=C/c1ccc(N2CCCCC2)o1)C(=O)Nc1ccc(Cl)cc1	IDE inh 71.4 | IDE cell inh cf 63.6 | HEK293 tox 33.7
COc1cccc(NC(=O)N2CCN(c3ccc(C(F)(F)F)cn3)CC2)c1	IDE inh 18.1 | IDE cell inh cf inactive | HEK293 tox 26.1
CC(=Nc1ccc(C)cc1)c1sc2ccccc2c1O	IDE inh 25 | IDE cell inh cf 44 | HEK293 tox inactive
COc1cccc(-c2nn(C)c3sc(C(=O)Nc4ccc5c(c4)OCCO5)cc23)c1	IDE inh 25 | IDE cell inh cf inactive | HEK293 tox inactive
COc1ccc(Cl)cc1-c1cc(C(=O)Nc2ccc(Br)cc2)[nH]n1	none (no result: TLR9-MyD88 inh, IDE inh, TLR4-MyD88 BLA, IDE cell activ)
Cn1c(SCc2nc(-c3ccc(Cl)cc3)no2)nnc1-c1cccs1	IDE inh 16 | IDE cell inh cf inactive | HEK293 tox inactive
Cc1cccc(N2CCN(C(=O)CCCn3c(=O)[nH]c4ccsc4c3=O)CC2C)c1 (configuration not stated)	none (no result: TLR4-MyD88 BLA)
Cc1ccc(S(=O)(=O)Nc2cc(=O)[nH]c3c2CCC3)cc1	none (no result: TLR4-MyD88 BLA)
O=C(c1cnn(Cc2ccccc2)c1)N1CCN(S(=O)(=O)/C=C/c2ccccc2)CC1	none (no result: TLR4-MyD88 BLA)
Cc1cc(C)c2nc(/N=C(\N)NC(=O)Nc3ccccc3)nc(C)c2c1	none
CC(NC(=O)c1cc([N+](=O)[O-])cc([N+](=O)[O-])c1)c1ccc(-n2ccnc2)cc1 (configuration not stated)	none (no result: TLR4-MyD88 BLA)
CC(=O)Oc1ccc(Cl)cc1/C=C/c1ccc2ccccc2n1	none
Cc1ccc(C(=O)Nn2c(O)c(C=C3N=c4ccccc4=N3)sc2=S)cc1	none
O=c1/c(=C\c2cc([N+](=O)[O-])cc([N+](=O)[O-])c2O)sc2nc3ccccc3n12	IDE inh 16 | IDE cell inh cf 20 | HEK293 tox inactive
O=C(N/N=C/c1cccnc1)c1cccc(NC(=O)c2cccc(Br)c2)c1	IDE inh 25 (no result: TLR4-MyD88 BLA) | IDE cell inh cf 17 | HEK293 tox inactive
COc1cc(/C=C(\C#N)C(=O)c2c[nH]c3ccccc23)cc(OC)c1O	IDE inh 38.3 | IDE cell inh cf 159.2 | HEK293 tox inactive
CCn1c(C)cc(/C=C2/SC(=S)N(CC(=O)O)C2=O)c1C	IDE inh 40 | IDE cell inh cf 36 | HEK293 tox inactive
CC(C)(C)NC(=O)CSc1nc(-c2ccc(F)cc2)cs1	IDE inh 16.5 | IDE cell inh cf inactive | HEK293 tox inactive
CCN1CCN(Cc2ccc(NC(=O)c3ccc(C)c(NC(=O)c4nccn4C)c3)cc2C(F)(F)F)CC1	none (no result: TLR4-MyD88 BLA)
CN1CCN(C(=O)c2cc3ccccc3[nH]2)CC1	none (no result: TLR4-MyD88 BLA)
CCN(CC)C(=O)c1ccc(/C=C/c2c[nH]c3ccccc23)[n+](C)c1	IDE inh 22.0 | IDE cell inh cf 21.1 | HEK293 tox inactive
CCOC(=O)C1CCCN(C(=O)Cn2sc3nc(C)cc(C)c3c2=O)C1 (configuration not stated)	IDE inh 18.7 | IDE cell inh cf inactive | HEK293 tox 65.9
O=C(N/N=C/c1c(O)n(-c2ccc(Cl)cn2)c(=O)c2ccccc12)C1CC1	none
N#CC1=C(N)Oc2cc(O)ccc2C1c1cccnc1 (configuration not stated)	IDE inh 82 | IDE cell inh cf inactive | HEK293 tox inactive
COc1cc(SSc2cc(OC)cc([N+](=O)[O-])c2N)c(N)c([N+](=O)[O-])c1	IDE inh 21.2 (no result: TLR4-MyD88 BLA) | IDE cell inh cf 18.3 | HEK293 tox 24.4
COc1cc(/C=C2/SC(=O)NC2=O)ccc1OC(=O)c1ccco1	none (no result: TLR4-MyD88 BLA)
O=C(c1ccc(Br)cc1)N(c1ccccn1)C1CCCCC1	none (no result: TLR4-MyD88 BLA)

Screening data from PubChem.
